Source: PubChem BioAssay (Tox21)
Records with an inconclusive call do not appear. Calls of active or inactive are those of the source. Unless noted, the call rests on the fitted dose curve.

Assays:
[1] = qHTS assay to identify small molecule agonists of the sonic hedgehog signaling (Shh) pathway (AID 1259368);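 further: NIH/3T3-derived 3T3Gli1-Luc cells carrying a stable Gli1-driven firefly luciferase reporter; series mostly up to about 92 µM; nearly all actives have a fitted effect of over 15% in size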
How it was run: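 Quantitative high-throughput format using a Gli1-driven firefly luciferase reporter line derived from NIH/3T3 cells. After a 24 hr compound treatment at 37 C and 5% CO2, luminescence reported Gli1 response element activity.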

[2] = qHTS assay to identify small molecule antagonists of the sonic hedgehog signaling (Shh) pathway (AID 1259369); further: nearly all actives have a fitted effect of over 45% in size
How it was run: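 Stable Gli1-Luc reporter NIH/3T3 clone; quantitative HTS in stimulated mode with conditioned medium. Luminescence measured after 24hr compound treatment at 37 C.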

[3] = target: Estrogen receptor beta (Homo sapiens) (UniProt Q92731); assay: qHTS assay to identify small molecule agonists of the estrogen receptor beta (ER-beta) signaling pathway (AID 1259377; active means well fitted activation curve with a large enough effect in the signal ratio in the repeat runs, not every such curve was filed as active; the % refers to the signal ratio)
How it was run: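 In HEK293T cells bearing a UAS-beta-lactamase reporter under ER-beta control, DMSO-delivered compounds were incubated for 16 hr at 37C. Activity was detected as fluorescence 2 hours after LiveBLAzer B/G FRET substrate addition.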

[4] = target: Estrogen receptor beta (Homo sapiens) (UniProt Q92731); assay: qHTS assay to identify small molecule antagonists of the estrogen receptor beta (ER-beta) signaling pathway (AID 1259378; active means well fitted inhibition curve with a large enough effect in the signal ratio in the repeat runs, not every such curve was filed as active; the % refers to the signal ratio)
How it was run: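 ER-beta-UAS-bla HEK293T cells in 2% charcoal-stripped FBS medium treated with compound plus 1nM final 17-beta-estradiol for 16 hr at 37C. Beta-lactamase reporter read by FRET substrate fluorescence after 2 hours at room temperature.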

[5] = qHTS assay to identify small molecule agonists of the androgen receptor (AR) signaling pathway in the presence of an antagonist - cell viability counter screen (AID 1259379; active means well fitted curve in the direction sought with a large enough effect in the repeat runs; an effect the other way counts as inactive or inconclusive;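 further: MDA-kb2 human breast cancer cells carrying an MMTV luciferase reporter; series mostly up to about 92 µM; nearly all actives have a fitted effect of over 25% in size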)
How it was run: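 Nilutamide-containing (3.0uM final) MDA-kb2 cultures, 3,000 cells/well, were treated with compounds across 15 concentrations. After 16 hr at 37C with no CO2, cell viability was determined by CellTiter-Fluor fluorescence in the luciferase assay wells.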

[6] = qHTS assay to identify small molecule agonists of the estrogen receptor beta (ER-beta) signaling pathway - cell viability counter screen (AID 1259380; active means well fitted curve in the direction sought with a large enough effect in the repeat runs; an effect the other way counts as inactive or inconclusive; further: nearly all actives have a fitted effect of over 30% in size)
How it was run: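 Steps: plate ER-beta-UAS-bla HEK293T cells, rest 6 hr; add compounds in DMSO; incubate 16 hr at 37C, 5% CO2; add FRET substrate 2 hr; add CellTiter-Glo, wait 30 min at room temperature; read luminescence.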

[7] = qHTS assay to identify small molecule antagonists of the estrogen receptor beta (ER-beta) signaling pathway - cell viability counter screen (AID 1259382; active means well fitted curve in the direction sought with a large enough effect in the repeat runs; an effect the other way counts as inactive or inconclusive; further: series mostly up to about 92 µM; nearly all actives have a fitted effect of over 55% in size)
How it was run: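 Viability is scored by CellTiter-Glo luminescence (30 min, room temperature) in ER-beta-UAS-bla HEK293T wells already read for reporter fluorescence. Compound exposure lasts 16 hr at 37C alongside 1nM 17-beta-estradiol in charcoal-stripped serum medium.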

[8] = target: Estrogen receptor (Homo sapiens) (UniProt P03372); assay: qHTS assay to identify small molecule agonists of the estrogen receptor alpha (ER-alpha) signaling pathway in the presence of an antagonist (AID 1259383); further: top concentration of the series differs between compounds; nearly all actives have a fitted effect of over 15% in size
How it was run: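 Readout was ERE-driven luciferase luminescence in VM7Luc4E2 cells, which express full-length ER-alpha endogenously. Compounds were tested at 15 concentrations for 22hr alongside 10.0nM ICI-182,780 (final concentration).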

[9] = qHTS assay to identify small molecule agonists or antagonists of the thyroid stimulating hormone receptor (TSHR) signaling pathway - wild type cell line counter screen (AID 1259384)
How it was run: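 Wild-type Hek293 cells, 800/well, 18 h at 37C, then compound with Ro20-1724 for 30 min RT. cAMP by HTRF (cAMP-d2/anti-cAMP cryptate), 1 h RT, fluorescence read. 15 concentrations, triplicates.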

[10] = target: Thyrotropin receptor (Homo sapiens) (UniProt P16473); assay: qHTS assay to identify small molecule antagonists of the thyroid stimulating hormone receptor (TSHR) signaling pathway (AID 1259385); further: nearly all actives have a fitted effect of over 20% in size
How it was run: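 TSHR-HEK293 cells (800/well) plated 18 h, then compounds with Ro20-1724 and TSH at 1.5 ng/mL final, 30 min at room temperature. cAMP quantified by HTRF (cAMP-d2/anti-cAMP-cryptate, 1 h); 15 concentrations in triplicate.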

[11] = qHTS assay to identify small molecule agonists of the estrogen receptor alpha (ER-alpha) signaling pathway in the presence of an antagonist - cell viability counter screen (AID 1259386; active means well fitted curve in the direction sought with a large enough effect in the repeat runs; an effect the other way counts as inactive or inconclusive;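 further: series mostly up to about 92 µM; cells exposed to compounds for 22 h at 37 °C before the viability read; nearly all actives have a fitted effect of over 30% in size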)
How it was run: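 In this counter screen, compound effects on VM7Luc4E2 viability were tested in the presence of the antagonist ICI-182,780 at 10.0nM final. Compounds were dosed at 15 concentrations, exposure lasted 22hr, and the CellTiter-Fluor signal was read.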

[12] = target: Progesterone receptor (Homo sapiens) (UniProt P06401); assay: qHTS assay to identify small molecule agonists of the progesterone receptor (PR) signaling pathway (AID 1346784); further: nearly all actives have a fitted effect of over 30% in size
How it was run: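 Using charcoal-stripped serum (2%) to limit endogenous steroids, PR-UAS-bla HEK 293T cells received compounds for 16 hr at 37C after 6 hr plating; beta-lactamase FRET fluorescence was recorded following 2 hr substrate loading at room temperature.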

[13] = target: Progesterone receptor (Homo sapiens) (UniProt P06401); assay: qHTS assay to identify small molecule antagonists of the progesterone receptor (PR) signaling pathway (AID 1346795; active means well fitted inhibition curve with a large enough effect in the signal ratio in the repeat runs, not every such curve was filed as active; the % refers to the signal ratio)
How it was run: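 Inhibition of R5020-induced (1 nM final) beta-lactamase reporter signal in PR-UAS-bla HEK293T cells was scored by FRET fluorescence after overnight (16 hr) compound treatment.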

[14] = qHTS assay to identify small molecule antagonists of the progesterone receptor (PR) signaling pathway - cell viability counter screen (AID 1346798; active means well fitted curve in the direction sought with a large enough effect in the repeat runs; an effect the other way counts as inactive or inconclusive; further: series mostly up to about 92 µM; nearly all actives have a fitted effect of over 50% in size)
How it was run: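 ATP content as viability readout: CellTiter-Glo luminescence, 30 min room temperature, in PR-UAS-bla HEK293T cells after 16 hr compound/R5020 treatment at 37C and 5% CO2.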

[15] = qHTS assay to identify small molecule agonists of the progesterone receptor (PR) signaling pathway - cell viability counter screen (AID 1346799); further: nearly all actives have a fitted effect of over 45% in size
How it was run: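 Cytotoxicity in PR-bla HEK293T cells: 16 h compound, 37C; CellTiter-Glo added post-FRET read; luminescence after 30 min RT.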

[16] = qHTS assay to identify small molecule agonists of the TGF-beta/Smad signaling pathway - cell viability counter screen (AID 1346829; active means well fitted curve in the direction sought with a large enough effect in the repeat runs; an effect the other way counts as inactive or inconclusive; further: top concentration of the series differs between compounds; nearly all actives have a fitted effect of over 45% in size)
How it was run: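 HEK 293T SBE-bla line, 5 hr compound exposure at 37 C, multiplexed CellTiter-Glo viability read by luminescence.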

[17] = qHTS assay to identify small molecule agonists of the TGF-beta/Smad signaling pathway (AID 1346859; active means well fitted activation curve with a large enough effect in the signal ratio in the repeat runs, not every such curve was filed as active; the % refers to the signal ratio; further: series mostly up to about 77 µM)
How it was run: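 Stable Smad binding element-beta-lactamase HEK 293T cells; 5 hr compound exposure at 37 C under 5% CO2; 2 hr room-temperature substrate step; fluorescence excited at 405 nm, collected at 460 nm and 530 nm.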

[18] = target: Thyrotropin-releasing hormone receptor (Homo sapiens) (UniProt P34981); assay: qHTS assay to identify small molecule antagonists of the thyrotropin-releasing hormone receptor (TRHR) signaling pathway (AID 1346877; active means well fitted inhibition curve with a large enough effect in the repeat runs, not every such curve was filed as active; further: series mostly up to about 51 µM)
How it was run: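 Kinetic fluorescence (3 min, 1 s resolution) following stimulation with TRH at 1 nM final; HEK293 cells bearing human TRHR; 5 min compound preincubation at RT; concentration-response over 15 points, triplicates.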

[19] = target: Androgen receptor (Homo sapiens) (UniProt P10275); assay: qHTS assay to identify small molecule agonists of the androgen receptor (AR) signaling pathway in the presence of an antagonist (AID 1259381); further: nearly all actives have a fitted effect of over 15% in size
How it was run: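 Reporter-gene luminescence from MDA-kb2 cells exposed 16hr at 37C (0% CO2) to 15-point compound titrations with 3.0uM final nilutamide as AR antagonist.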

[20] = qHTS assay to identify small molecule antagonists of the TGF-beta/Smad signaling pathway - cell viability counter screen (AID 1346824; active means well fitted curve in the direction sought with a large enough effect in the repeat runs; an effect the other way counts as inactive or inconclusive; further: nearly all actives have a fitted effect of over 50% in size)
How it was run: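 SBE-bla HEK 293T cells, incubated overnight, then compound plus 0.25 ng/mL TGF-beta1 (stock added) for 5 hr at 37 C. Viability was read in the same wells by CellTiter-Glo luminescence after 30 min at room temperature.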

Measured: Potency

Sequence of Thyrotropin-releasing hormone receptor (Homo sapiens) (P34981 whole entry, looked up): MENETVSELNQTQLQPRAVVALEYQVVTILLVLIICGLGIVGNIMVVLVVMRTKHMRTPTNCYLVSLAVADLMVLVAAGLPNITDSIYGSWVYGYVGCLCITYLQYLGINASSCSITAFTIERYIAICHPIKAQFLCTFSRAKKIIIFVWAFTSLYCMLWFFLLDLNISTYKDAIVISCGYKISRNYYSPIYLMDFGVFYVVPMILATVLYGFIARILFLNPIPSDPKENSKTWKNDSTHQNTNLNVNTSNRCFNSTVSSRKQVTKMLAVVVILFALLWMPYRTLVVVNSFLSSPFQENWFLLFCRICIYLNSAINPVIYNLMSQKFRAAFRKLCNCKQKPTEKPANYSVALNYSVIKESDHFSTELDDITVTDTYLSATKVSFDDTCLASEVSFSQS
Sequence of Estrogen receptor (Homo sapiens) (P03372 whole entry, looked up): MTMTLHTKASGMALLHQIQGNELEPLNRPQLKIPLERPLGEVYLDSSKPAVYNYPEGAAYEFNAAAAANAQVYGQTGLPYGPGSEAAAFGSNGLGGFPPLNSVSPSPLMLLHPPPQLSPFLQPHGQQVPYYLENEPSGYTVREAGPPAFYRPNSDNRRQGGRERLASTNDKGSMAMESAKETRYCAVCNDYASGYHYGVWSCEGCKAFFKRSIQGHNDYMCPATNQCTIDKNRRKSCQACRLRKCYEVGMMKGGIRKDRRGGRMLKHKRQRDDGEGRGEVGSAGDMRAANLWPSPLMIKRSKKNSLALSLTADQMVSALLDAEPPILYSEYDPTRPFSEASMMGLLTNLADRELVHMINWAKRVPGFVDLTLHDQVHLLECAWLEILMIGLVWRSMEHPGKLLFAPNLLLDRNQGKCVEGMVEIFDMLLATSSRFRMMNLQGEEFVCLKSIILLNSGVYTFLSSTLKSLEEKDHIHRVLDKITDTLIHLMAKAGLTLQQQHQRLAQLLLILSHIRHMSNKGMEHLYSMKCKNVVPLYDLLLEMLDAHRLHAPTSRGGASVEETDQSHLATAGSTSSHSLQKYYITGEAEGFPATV
Sequence of Estrogen receptor beta (Homo sapiens) (Q92731 whole entry, looked up): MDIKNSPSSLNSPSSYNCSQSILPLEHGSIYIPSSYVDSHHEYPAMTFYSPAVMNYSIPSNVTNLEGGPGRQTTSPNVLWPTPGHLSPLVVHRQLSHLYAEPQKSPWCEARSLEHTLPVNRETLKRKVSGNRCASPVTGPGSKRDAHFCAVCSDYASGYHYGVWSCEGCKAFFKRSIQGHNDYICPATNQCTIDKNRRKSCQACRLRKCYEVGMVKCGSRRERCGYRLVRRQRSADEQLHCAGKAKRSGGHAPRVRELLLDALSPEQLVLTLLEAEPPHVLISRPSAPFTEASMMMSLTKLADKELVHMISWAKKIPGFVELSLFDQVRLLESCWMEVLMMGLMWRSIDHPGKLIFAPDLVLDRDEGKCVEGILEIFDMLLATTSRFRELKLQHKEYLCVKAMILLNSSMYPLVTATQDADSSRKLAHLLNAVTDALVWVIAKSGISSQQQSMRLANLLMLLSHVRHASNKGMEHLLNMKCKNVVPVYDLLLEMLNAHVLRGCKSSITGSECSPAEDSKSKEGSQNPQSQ
Sequence of Progesterone receptor (Homo sapiens) (P06401 whole entry, looked up): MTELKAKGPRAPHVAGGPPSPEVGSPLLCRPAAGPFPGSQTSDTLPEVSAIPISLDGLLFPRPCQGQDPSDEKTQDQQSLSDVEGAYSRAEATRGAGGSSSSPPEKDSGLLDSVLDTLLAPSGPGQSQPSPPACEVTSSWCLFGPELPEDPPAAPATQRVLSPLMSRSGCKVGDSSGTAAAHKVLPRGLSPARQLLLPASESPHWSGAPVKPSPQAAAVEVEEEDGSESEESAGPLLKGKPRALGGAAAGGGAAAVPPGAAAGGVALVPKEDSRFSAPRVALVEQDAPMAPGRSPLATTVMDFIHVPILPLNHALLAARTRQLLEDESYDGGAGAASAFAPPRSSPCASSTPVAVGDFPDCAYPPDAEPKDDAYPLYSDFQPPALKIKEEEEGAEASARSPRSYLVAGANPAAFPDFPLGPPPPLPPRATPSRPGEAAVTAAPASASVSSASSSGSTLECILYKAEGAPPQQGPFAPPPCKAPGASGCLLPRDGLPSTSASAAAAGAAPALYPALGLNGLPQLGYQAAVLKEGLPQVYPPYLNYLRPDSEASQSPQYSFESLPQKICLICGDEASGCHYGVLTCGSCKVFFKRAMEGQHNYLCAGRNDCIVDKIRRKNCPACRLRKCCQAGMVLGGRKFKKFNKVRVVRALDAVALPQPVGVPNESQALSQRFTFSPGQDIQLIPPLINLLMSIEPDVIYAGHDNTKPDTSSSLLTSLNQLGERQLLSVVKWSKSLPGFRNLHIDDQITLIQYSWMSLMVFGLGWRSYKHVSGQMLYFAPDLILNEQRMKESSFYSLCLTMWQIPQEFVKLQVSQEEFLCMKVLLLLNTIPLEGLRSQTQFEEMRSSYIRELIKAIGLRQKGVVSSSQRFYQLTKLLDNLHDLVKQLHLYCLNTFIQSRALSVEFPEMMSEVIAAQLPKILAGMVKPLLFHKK
Sequence of Thyrotropin receptor (Homo sapiens) (P16473 whole entry, looked up): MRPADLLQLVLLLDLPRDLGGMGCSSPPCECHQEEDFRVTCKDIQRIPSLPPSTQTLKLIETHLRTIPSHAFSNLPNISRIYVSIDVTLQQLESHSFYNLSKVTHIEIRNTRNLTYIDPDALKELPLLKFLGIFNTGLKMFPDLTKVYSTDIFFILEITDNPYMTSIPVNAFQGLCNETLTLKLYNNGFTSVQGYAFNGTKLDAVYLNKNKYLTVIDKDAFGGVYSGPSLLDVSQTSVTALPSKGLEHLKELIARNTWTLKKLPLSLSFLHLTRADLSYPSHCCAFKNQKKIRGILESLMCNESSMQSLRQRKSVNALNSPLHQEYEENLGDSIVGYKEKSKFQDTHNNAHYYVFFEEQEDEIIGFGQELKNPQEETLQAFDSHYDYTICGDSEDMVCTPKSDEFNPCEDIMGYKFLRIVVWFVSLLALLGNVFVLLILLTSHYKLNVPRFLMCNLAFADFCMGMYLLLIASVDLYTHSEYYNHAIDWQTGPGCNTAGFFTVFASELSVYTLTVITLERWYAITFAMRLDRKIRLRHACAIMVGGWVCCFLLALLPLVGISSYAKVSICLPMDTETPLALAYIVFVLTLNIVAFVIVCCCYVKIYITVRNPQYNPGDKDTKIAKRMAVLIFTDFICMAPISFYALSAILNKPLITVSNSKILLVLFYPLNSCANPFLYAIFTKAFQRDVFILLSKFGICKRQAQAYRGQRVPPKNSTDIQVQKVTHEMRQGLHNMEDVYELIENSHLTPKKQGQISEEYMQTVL
Sequence of Androgen receptor (Homo sapiens) (P10275 whole entry, looked up): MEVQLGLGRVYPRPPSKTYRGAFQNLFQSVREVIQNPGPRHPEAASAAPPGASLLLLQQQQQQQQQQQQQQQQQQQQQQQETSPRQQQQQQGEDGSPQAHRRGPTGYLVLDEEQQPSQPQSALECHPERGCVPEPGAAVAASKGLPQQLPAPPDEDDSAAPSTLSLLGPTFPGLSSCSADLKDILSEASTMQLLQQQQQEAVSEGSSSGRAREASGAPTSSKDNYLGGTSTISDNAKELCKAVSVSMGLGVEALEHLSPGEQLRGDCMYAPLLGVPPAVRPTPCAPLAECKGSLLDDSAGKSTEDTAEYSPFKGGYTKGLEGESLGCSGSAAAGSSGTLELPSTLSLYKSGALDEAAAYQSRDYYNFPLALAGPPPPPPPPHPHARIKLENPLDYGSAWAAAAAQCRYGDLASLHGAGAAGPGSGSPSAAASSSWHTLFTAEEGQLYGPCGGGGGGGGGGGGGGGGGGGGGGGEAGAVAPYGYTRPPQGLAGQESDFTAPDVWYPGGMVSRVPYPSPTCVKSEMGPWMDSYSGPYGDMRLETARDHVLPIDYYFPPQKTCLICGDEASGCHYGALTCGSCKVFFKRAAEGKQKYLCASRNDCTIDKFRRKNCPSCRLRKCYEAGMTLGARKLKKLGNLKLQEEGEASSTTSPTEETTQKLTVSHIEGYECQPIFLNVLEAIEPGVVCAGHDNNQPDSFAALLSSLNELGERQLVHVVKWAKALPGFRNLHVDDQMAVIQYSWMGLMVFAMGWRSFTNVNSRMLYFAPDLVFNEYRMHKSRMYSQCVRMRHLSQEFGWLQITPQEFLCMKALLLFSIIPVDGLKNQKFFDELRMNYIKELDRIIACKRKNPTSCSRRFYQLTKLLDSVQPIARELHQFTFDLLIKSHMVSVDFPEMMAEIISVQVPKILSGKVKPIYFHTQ

COCCOC(=O)CC#N
not listed: [19] | [20]
inactive: all other assays above

CCCC(C)CO (configuration not stated)
not listed: [8] | [18]
inactive: all other assays above

CC(C)(O)Cc1ccccc1
not listed: [19]
inactive: all other assays above

O=C(O)c1ccc[n+]([O-])c1
not listed: [14]
inactive: all other assays above

CCO[Si](C)(OCC)OCC
not listed: [19]
inactive: all other assays above

CC(C)(C)N(CCO)CCO
not listed: [19]
inactive: all other assays above
